In all, about 5,500 compounds went through this assay and about 2,000 (36%) were called active. Roughly 18% stayed inconclusive and do not appear here. Rule as the data show it: active = normalized growth mostly below about 0.91 (no sharp cut-off); inconclusive = no clear call, values can overlap the other calls; inactive = mostly above about 0.92. This is one part of the list.
Assay: chemical genetic growth profiling, strain panel (AID 1159580);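 also: tested at 20 µM; growth read once vehicle control cultures reached saturation at 30 °C; 1 = growth at the plate median or of vehicle wells; lower values mean less growth of the strain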
Settings: S. cerevisiae deletion strains, growth OD
[1] = locus YDL101C, strain DUN1, active compounds read low
[2] = locus YHR030C, strain SLT2, active compounds read low
[3] = locus YDR150W, strain NUM1, active compounds read low
[4] = locus YNL153C, strain GIM3, active compounds read low
[5] = locus YPL055C, strain LGE1, active compounds read low

Measured: normalized growth

O=C1/C(=C/c2ccccn2)CCc2ccccc21
active: locus YLR113W, strain HOG1, active compounds read low 0.742
inactive: locus YAR019C, strain CDC15, active compounds read low 0.923 | locus YBL105C, strain PKC1, active compounds read low 0.944 | locus YBR135W, strain CKS1, active compounds read low 0.95 | locus YBR136W, strain MEC1, active compounds read low 0.929 | locus YBR160W, strain CDC28, active compounds read low 0.957 | locus YDL017W, strain CDC7, active compounds read low 0.954 | locus YDL028C, strain MPS1, active compounds read low 0.94 | [1] 0.948 | locus YDL108W, strain KIN28, active compounds read low 0.936 | locus YDL132W, strain cdc53, active compounds read low 0.936 | locus YDL214C, strain PRR2, active compounds read low 0.927 | locus YDR052C, strain DBF4, active compounds read low 0.96 | locus YDR054C, strain cdc34, active compounds read low 0.937 | locus YDR226W, strain ADK1, active compounds read low 0.948 | locus YDR477W, strain SNF1, active compounds read low 0.897 | locus YER123W, strain YCK3, active compounds read low 0.814 | locus YER133W, strain GLC7, active compounds read low 0.897 | locus YFL009W, strain cdc4, active compounds read low 0.929 | locus YFL029C, strain CAK1, active compounds read low 0.912 | locus YFR003C, strain YPI1, active compounds read low 0.954 | locus YFR019W, strain FAB1, active compounds read low 0.951 | locus YFR028C, strain CDC14, active compounds read low 0.935 | locus YGR040W, strain KSS1, active compounds read low 0.837 | locus YGR052W, strain FMP48, active compounds read low 0.919 | locus YGR092W, strain DBF2, active compounds read low 0.813 | [2] 0.88 | locus YHR079C, strain IRE1, active compounds read low 0.869 | locus YHR082C, strain KSP1, active compounds read low 0.921 | locus YHR205W, strain SCH9, active compounds read low 0.878 | locus YIL147C, strain SLN1, active compounds read low 0.939 | locus YJL095W, strain BCK1, active compounds read low 0.863 | locus YJL128C, strain PBS2, active compounds read low 0.937 | locus YJL157C, strain FAR1, active compounds read low 0.939 | locus YJR016C, strain ILV3, active compounds read low 0.94 | locus YJR066W, strain TOR1 (second series), active compounds read low 0.633 | locus YJR066W, strain TOR1, active compounds read low 0.855 | locus YKL048C, strain ELM1, active compounds read low 0.952 | locus YKL067W, strain YNK1, active compounds read low 0.928 | locus YKL101W, strain HSL1, active compounds read low 0.922 | locus YKL193C, strain SDS22, active compounds read low 0.937 | locus YKL203C, strain TOR2, active compounds read low 0.912 | locus YLR133W, strain CKI1, active compounds read low 0.935 | locus YLR403W, strain SFP1, active compounds read low 0.869 | locus YML070W, strain DAK1, active compounds read low 0.896 | locus YMR001C, strain CDC5, active compounds read low 0.944 | locus YMR205C, strain PFK2 (second series), active compounds read low 0.948 | locus YMR277W, strain FCP1, active compounds read low 0.939 | locus YNL006W, strain LST8, active compounds read low 0.967 | locus YNL020C, strain ARK1, active compounds read low 0.948 | locus YNL161W, strain CBK1, active compounds read low 0.941 | locus YNL183C, strain NPR1, active compounds read low 0.84 | locus YNL207W, strain RIO2, active compounds read low 0.943 | locus YNL222W, strain SSU72, active compounds read low 0.942 | locus YNL307C, strain MCK1 (second series), active compounds read low 0.913 | locus YOL078W, strain AVO1, active compounds read low 0.935 | locus YOL136C, strain PFK27, active compounds read low 0.919 | locus YOR061W, strain CKA2, active compounds read low 0.934 | locus YOR119C, strain RIO1, active compounds read low 0.91 | locus YOR231W, strain MKK1, active compounds read low 0.875 | locus YOR329C, strain SCD5, active compounds read low 0.948 | locus YPL031C, strain PHO85, active compounds read low 0.874 | locus YPL153C, strain RAD53, active compounds read low 0.883 | locus YPL204W, strain HRR25, active compounds read low 0.862 | locus YPL209C, strain IPL1, active compounds read low 0.944 | locus YPL256C, strain CLN2, active compounds read low 0.861 | locus YPR025C, strain CCL1, active compounds read low 0.945 | locus YPR106W, strain ISR1, active compounds read low 0.96 | locus YPR111W, strain DBF20, active compounds read low 0.955 | strain NNK1, active compounds read low 0.967 | strain TSCII, active compounds read low 0.93

Cc1ccc(/C=C2\CCc3ccccc3C2=O)o1
active: locus YAL013W, strain DEP1, active compounds read low 0.451 | locus YBR229C, strain ROT2, active compounds read low 0.43 | [1] 0.472 | locus YDL134C, strain PPH21, active compounds read low 0.381 | [3] 0.563 | locus YEL061C, strain CIN8, active compounds read low 0.531 | locus YGR078C, strain PAC10, active compounds read low 0.794 | [2] 0.126 | locus YHR087W, strain rtc3, active compounds read low 0.528 | locus YJR043C, strain POL32, active compounds read low 0.421 | locus YJR075W, strain HOC1, active compounds read low 0.676 | locus YLR039C, strain RIC1, active compounds read low 0.275 | locus YLR058C, strain SHM2 (second series), active compounds read low 0.934 | locus YLR085C, strain ARP6, active compounds read low 0.208 | locus YLR262C, strain YPT6, active compounds read low 0.354 | locus YML094W, strain GIM5, active compounds read low 0.347 | locus YMR219W, strain ESC1, active compounds read low 0.765 | locus YMR263W, strain SAP30, active compounds read low 0.464 | [4] 0.459 | locus YNL298W, strain CLA4 (second series), active compounds read low 0.315 | locus YNL322C, strain KRE1, active compounds read low 0.755 | locus YNR030W, strain Alg12, active compounds read low 0.205 | [5] 0.263 | locus YPL241C, strain CIN2, active compounds read low 0.224 | locus YPR135W, strain CTF4, active compounds read low 0.264

Oc1ccc(-c2nc(-c3ccc(F)cc3)c(-c3ccncc3)[nH]2)cc1
inactive: locus YAL040C, strain CLN3, active compounds read low 0.975 | locus YCL061C, strain MRC1 (second series), active compounds read low 1.01 | [3] 1 | locus YER002W, strain NOP16, active compounds read low 1 | locus YMR307W, strain GAS1, active compounds read low 1.02 | [4] 0.999 | locus YNL175C, strain NOP13, active compounds read low 1.03 | locus YNL197C, strain WHI3, active compounds read low 1.02 | locus YNL224C, strain SQS1, active compounds read low 1.02 | locus YOR083W, strain WHI5 (second series), active compounds read low 1.03 | [5] 1.02

Reference: PubChem BioAssay AID1159580 (chemical genetic matrix, 2015)
